Assay results reported in PubChem BioAssay.
Activity calls are given as the source filed them.

How the values were obtained:
[1] = A549 cell viability effects, profiling panel, calcein-AM fluorescence, 48 h, basal (AID 1162); settings: higher = more signal
[2] = adipocyte viability effects, profiling panel, cell-based, 3T3-L1 adipocytes, calcein-AM fluorescence, 48 h, basal (AID 1163); settings: 3T3-L1 adipocytes viability, higher = more signal
[3] = HepG2 cell viability effects, profiling panel, calcein-AM fluorescence, 48 h, basal (AID 1164); settings: higher = more signal
[4] = MM1S cell viability effects, profiling panel, calcein-AM fluorescence, 48 h, basal (AID 1165); settings: higher = more signal;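 further: viability of MM1S multiple myeloma cells under basal unstimulated conditions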
[5] = basal RPMI8226 viability, no added stimulus, profiling panel, cell-based, calcein-AM fluorescence, 48 h, PK04 Diversity Set (AID 1166); settings: RPMI8226 myeloma viability, higher = more signal;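 further: cells grown under basal conditions without added stimulus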
[6] = basal HepG2 mitochondrial membrane potential changes, profiling panel, cell-based, JC-1 fluorescence, 24 h, 100 nL compound (AID 1167); settings: higher = more signal
[7] = basal 3T3-L1 adipocyte mitochondrial potential changes, profiling panel, cell-based, JC-1 fluorescence, 3T3-L1 adipocytes, 24 h, 100 nL compound (AID 1168); settings: JC-1 mitochondrial fluorescence, higher = more signal, called active from +8 up or from −8 down
[8] = basal RPMI8226 mitochondrial membrane potential changes, profiling panel, cell-based, JC-1 fluorescence, 24 h, 100 nL compound (AID 1169); settings: RPMI8226 myeloma, JC-1 mitochondrial potential fluorescence, higher = more signal
[9] = basal MM1S mitochondrial membrane potential changes, profiling panel, cell-based, JC-1 fluorescence, 24 h, 100 nL compound (AID 1170); settings: higher = more signal
[10] = A549 lung cancer cell viability effects, profiling panel, resazurin fluorescence, 24 h, PK04 Diversity Set (AID 1171); settings: higher = more signal, called active from +8 up or from −8 down
Further: test concentration not given here.

| Compound | z-score [1] | z-score [2] | z-score [3] | z-score [4] | z-score [5] | z-score [6] | z-score [7] | z-score [8] | z-score [9] | z-score [10] |
| --- | --- | --- | --- | --- | --- | --- | --- | --- | --- | --- |
| C=C(C)C1CCC(C(O)C2C=CC3C(=O)N(C)C(=O)C3N2Nc2cc(OC)c(OC)c(OC)c2)CC1 (stereo not given) | -1.13 | -1 | -0.273 | -0.989 | -0.0317 | -0.648 | -0.696 (inactive) | -0.354 | -0.549 | -0.404 (inactive) |
| C=C[C@H](C)[C@H](OC(=O)Nc1ccc(OC)cc1)c1ccc(OCCO)cc1 | 0.366 | -0.402 | 0.692 | -0.412 | -1.83 | -0.569 | 0.627 (inactive) | -0.0376 | 0.873 | -0.262 (inactive) |
| CC(C)OC(=O)CC(=O)CC(O)c1ccc([N+](=O)[O-])cc1 (stereo not given) | 1.78 | -0.228 | 0.714 | 0.772 | 0.159 | 0.775 | 0.377 (inactive) | -0.121 | -0.359 | -0.741 (inactive) |
| COc1ccc(C#Cc2ccc3c(c2)[C@]2(C(=O)N3)[C@H](C(=O)N3CCCCCCC3)[C@H]3C(=O)O[C@H](c4ccccc4)[C@H](c4ccccc4)N3[C@@H]2c2ccc(O)cc2)cc1 | -0.636 | 1.61 | -0.984 | 0.171 | -1.05 | -1.2 | 1.34 (inactive) | -0.582 | -0.191 | 0.601 (inactive) |
| COCCOC(=O)N1C(=O)[C@@]2(c3ccccc31)[C@H](c1ccccc1OCCO)N1[C@H](c3ccccc3)[C@H](c3ccccc3)OC(=O)[C@H]1[C@@H]2C(N)=O | -1.59 | 0.61 | -1.85 | -3.32 | -4.57 | -0.88 | -0.27 (inactive) | -1.15 | -1.21 | -1.78 (inactive) |
| CCC(CC)C(O)C1C=CC2C(=O)N(c3ccccc3)C(=O)C2N1Nc1ccc([N+](=O)[O-])cc1 (stereo not given) | -0.878 | -1.13 | -0.172 | 0.486 | -1.23 | -2.25 | -1.37 (inactive) | 0.523 | -1.6 | -0.517 (inactive) |
| O=C(O)[C@@H]1C[C@@H]2C(=O)N3CCC[C@H]3C(=O)N2[C@@H]1c1cccc(OCCO)c1 | 0.0951 | 0.717 | -0.439 | -0.456 | -0.159 | 0.591 | 0.283 (inactive) | 0.817 | 0.718 | -0.0326 (inactive) |
| COC(=O)C(CC#Cc1ccc2c(c1)[C@]1(C(=O)N2)[C@H](c2ccc(OCCO)cc2)N2[C@H](c3ccccc3)[C@H](c3ccccc3)OC(=O)[C@H]2[C@@H]1C(=O)N1CCN(c2ncccn2)CC1)C(=O)OC | -0.824 | -0.661 | 0.228 | -0.966 | -3.72 | -1.01 | 0.525 (inactive) | -1 | -1.55 | 0.352 (inactive) |
| COc1cc(C(O)C2C=CC3C(=O)N(Cc4ccccc4)C(=O)C3N2n2cnnc2)cc(OC)c1OC (stereo not given) | 1.39 | -0.356 | 1.67 | 0.599 | 1.46 | 0.576 | 0.328 (inactive) | 0.251 | 0.588 | -0.538 (inactive) |
| CCN(CC)c1ccc(N2CC=CC34O[C@@H]5/C=C\CCC(C)OC(=O)C5[C@H]3C(=O)N(C(C)CO)[C@@H]4C2=O)cc1 (stereo not given in full) | -0.0588 | -1.03 | 1.48 | 0.86 | 0.388 | 1.16 | 0.0645 (inactive) | -0.616 | -0.585 | -0.0052 (inactive) |
| NC(=O)[C@H]1[C@@H]2C(=O)O[C@@H](c3ccccc3)[C@@H](c3ccccc3)N2[C@@H](c2ccc(O)cc2)[C@]12C(=O)Nc1ccc(C#CC3=CCCCC3)cc12 | -1.8 | 0.741 | -3.91 | -3.33 | -4.54 | -3.68 | -2.09 (inactive) | -1.16 | -1.32 | -0.3 (inactive) |
| C=CCC(OC(C)=O)[C@@H]1[C@@H](N(Cc2ccc(-c3ccccc3)cc2)C(=O)Cc2ccc(F)cc2)c2cc(OCCCO)ccc2N1C(=O)Cc1ccc2ccccc2c1 (stereo not given in full) | 0.234 | -0.246 | 0.646 | -0.177 | 0.0473 | 2.19 | -0.321 (inactive) | -0.909 | 0.89 | 1.05 (inactive) |
| CCOC(=O)C=Cc1cc(F)ccc1O | -1.13 | 0.749 | -0.714 | -0.633 | -1.39 | -1.19 | -0.966 (inactive) | 0.287 | -0.0774 | 0.0142 (inactive) |
| O=C(O)[C@H]1C[C@H]2C(=O)N[C@@H](Cc3ccccc3)C(=O)N2[C@H]1c1cccc(OCCO)c1 | 1.11 | -0.218 | 0.259 | -3.41 | -0.958 | 1.64 | -0.169 (inactive) | -0.299 | -1.18 | 0.75 (inactive) |
